# Compounds without any hit were thinned out: in the full panel of roughly 83,000, 20% have a hit.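 Interpretation: 100, growth as untreated; towards 0, rising growth inhibition; 0, no net growth; 0 to -100, cell death. Compounds scoring below 10 were considered active.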 A number with no mark means an inactive call. Calls of active or inactive are those of the source.
# What was measured:
# Test in all cases: NCI-60 one-dose screen, 48 h (100 = growth as untreated, 0 = no growth, -100 = all killed)
# Settings in all cases: 10 µM unless noted
# SR leukemia = test system: SR leukemia
# RPMI-8226 leukemia = test system: RPMI-8226 leukemia
# OVCAR-8 ovarian = test system: OVCAR-8 ovarian
# OVCAR-5 ovarian = test system: OVCAR-5 ovarian
# OVCAR-4 ovarian = test system: OVCAR-4 ovarian
# SK-OV-3 ovarian = test system: SK-OV-3 ovarian
# IGROV1 ovarian = test system: IGROV1 ovarian
# OVCAR-3 ovarian = test system: OVCAR-3 ovarian
# HS 578T breast = test system: HS 578T breast
# NCI/ADR-RES ovarian = test system: NCI/ADR-RES ovarian
# T-47D breast = test system: T-47D breast
# BT-549 breast = test system: BT-549 breast
# MDA-MB-435 melanoma = test system: MDA-MB-435 melanoma
# SW-620 colon = test system: SW-620 colon
# MCF7 breast = test system: MCF7 breast
# HCT-116 colon = test system: HCT-116 colon
# HCC-2998 colon = test system: HCC-2998 colon
# KM12 colon = test system: KM12 colon
Compound,growth (SR leukemia),growth (RPMI-8226 leukemia),growth (OVCAR-8 ovarian),growth (OVCAR-5 ovarian),growth (OVCAR-4 ovarian),growth (SK-OV-3 ovarian),growth (IGROV1 ovarian),growth (OVCAR-3 ovarian),growth (HS 578T breast),growth (NCI/ADR-RES ovarian),growth (T-47D breast),growth (BT-549 breast),growth (MDA-MB-435 melanoma),growth (SW-620 colon),growth (MCF7 breast),growth (HCT-116 colon),growth (HCC-2998 colon),growth (KM12 colon)
C=C1CC[C@@H]2[C@](C)(COC(C)=O)[C@H](OC(C)=O)CC[C@@]2(C)[C@@H]1CC(Nc1ccc(S(=O)(=O)Nc2ccc(Cl)nn2)cc1)C1=CCOC1=O (stereo partly specified),-5.26% (active),-19.2% (active),16.9%,44.6%,30.8%,86.1%,43.3%,-56.1% (active),75.6%,16.7%,34.1%,-9.45% (active),8.13% (active),-37.7% (active),16.8%,-34.1% (active),88.5%,27%
Nc1c(C(=O)Nc2cccc3c2OCCO3)sc2nc3c(cc12)C(=O)CCC3,36.3%,33.7%,51.8%,36.1%,71%,70.5%,48%,16.2%,29.5%,14.1%,36.5%,62.7%,-60.4% (active),25.2%,18.6%,33.8%,46.6%,23.4%
COCCOC(=O)C1=C(C)NC(=S)NC1c1ccc2c(c1)OCO2 (stereo unspecified),95.5%,105%,102%,109%,103%,103%,105%,111%,104%,103%,94.8%,109%,104%,106%,89.6%,103%,109%,100%
CSc1[nH]c2ncnc(N)c2c1C#N,99.5%,106%,115%,87.4%,94.2%,92.7%,92.4%,125%,130%,86.1%,97.3%,85.9%,102%,128%,100%,102%,108%,122%
Nc1cc2nc3ccccc3sc-2cc1=O,2.91% (active),45.2%,64.4%,94.2%,73.3%,90.8%,54.7%,65.2%,85.1%,81.1%,71.1%,63.1%,-68.2% (active),84.7%,44.3%,72.7%,100%,80.8%
C/C(=C(/c1ccc(O)cc1)c1ccc(Cl)cc1)c1ccccc1,-27.9% (active),-45.9% (active),-53% (active),-85.3% (active),-97.4% (active),-85.6% (active),-73.1% (active),-92.5% (active),-37.6% (active),-71% (active),-13.5% (active),-78.9% (active),-93.1% (active),-71.4% (active),-63.3% (active),-69.4% (active),-74.9% (active),-86.2% (active)
Nc1cc2ccncc2c2ccccc12,0.467% (active),84.1%,57.6%,76.2%,82.4%,66.2%,58.7%,75.4%,116%,53.2%,82.3%,70.5%,59.8%,62.7%,51.5%,38.3%,83%,68.6%
CCCCCn1cnc2c(=S)nc[nH]c21,112%,81.9%,118%,121%,86.5%,98.7%,116%,124%,101%,113%,90.8%,129%,105%,97.8%,98.4%,106%,122%,109%
COC1=CC(=O)C(OC)=C(OC)C1=O,36.5%,67.1%,101%,107%,77.4%,92.5%,113%,104%,95.5%,100%,97%,101%,97.5%,101%,90.6%,92.3%,117%,110%
CN(C)CCCC(=O)Nc1ccc(Cn2nnc3c2C(=O)c2nnn(Cc4ccc(NC(=O)CCCN(C)C)cc4)c2C3=O)cc1,74.7%,76.1%,86.6%,115%,-98.6% (active),89.8%,57.3%,4.3% (active),112%,108%,-5.44% (active),80.5%,-83.7% (active),52.3%,-40% (active),6.95% (active),59.3%,81.4%
CCCCCCCCOC(=O)CC[C@@H](C)[C@H]1CC[C@H]2[C@@H]3[C@H](OC(=O)CCN)C[C@@H]4C[C@H](OC(=O)CCN)CC[C@]4(C)[C@H]3C[C@H](OC(=O)CCN)[C@]12C,-12.9% (active),77.8%,69.5%,92.1%,75.7%,90.9%,77.2%,108%,79.5%,101%,88.8%,124%,74.1%,20%,10.8%,49.3%,84.2%,77.8%
CCOC(=S)SCc1ccc(Cl)cc1,80.2%,108%,101%,95.6%,95.6%,150%,104%,94.4%,107%,105%,120%,96.3%,101%,101%,103%,92.3%,131%,108%
O=[N+]([O-])c1cccc(-c2nc3sccn3c2-c2ccnc(NCCCNS(=O)(=O)c3cccc(F)c3)n2)c1,13.2%,-32.5% (active),-5.3% (active),66.2%,-12.2% (active),44.6%,3.18% (active),-2.65% (active),31.2%,-20.8% (active),-13.4% (active),-16.8% (active),-19.4% (active),22.9%,-18.9% (active),7.77% (active),65.6%,-10.6% (active)
CCCCCCCCCC(=O)Oc1ccc(/C(=C(/C)Cc2cccc(OC)c2)c2ccc(OCCN(C)C)cc2)cc1,106%,106%,108%,101%,115%,113%,110%,109%,108%,98.4%,69.4%,108%,103%,104%,58.2%,102%,100%,104%
O=C(Nc1ccc(F)cc1)Nc1ccc(CCO)cc1,103%,108%,104%,114%,97.6%,113%,99.9%,117%,106%,108%,104%,108%,97.4%,108%,109%,94.7%,108%,108%
COc1ccc(C(=O)/C=C/c2c(Cl)c3c(c(OC)c2Cl)OCC(=O)N3)cc1,3.68% (active),3.79% (active),6.16% (active),76.8%,47.2%,77.9%,63.1%,10.9%,39.4%,19.4%,25.1%,-14.8% (active),7.18% (active),17.7%,14.9%,11.4%,41.8%,15.9%
CN1CCCCC1CCN1c2ccccc2Sc2ccc(Br)cc21 (stereo unspecified),-32% (active),46%,62.3%,85.9%,59.4%,69.6%,35.9%,77.9%,81%,73.2%,77.9%,68.5%,20.4%,79.6%,21%,28.8%,51.3%,60.7%

# From PubChem BioAssay (NCI)
